{"source": "ChEMBL document CHEMBL4513216", "about": "“Probing the Open Global Health Chemical Diversity Library for Multistage-Active Starting Points for Next-Generation Antimalarials” (ACS Infect Dis, 2020)", "note": "Out of some 69,000 compounds screened, about 8,600 (12%) showed an effect of 50% or more. Shown is part of a subset that was picked to be rich in strong results."}
{"test_system": "Plasmodium berghei", "test": "Screen against P. berghei liver stage (PbLuc), transformed with Luciferase, at 10uM", "format": "functional, HepG2", "conditions": "tested at 10 uM", "units": {"INHIBITION": "%"}}
{"smiles": "N#Cc1ccc2c(c1)CN(C(=O)C1CC=CC1)C2c1cnco1", "note": "(stereo not given)", "INHIBITION": 34.9}
{"smiles": "Cc1cccc(N2CCCC3(C2)CN(c2nncs2)CCO3)c1", "note": "(stereo not given)", "INHIBITION": 38.5}
{"smiles": "COCCOc1cccc(CNCc2ccc(-n3cncn3)nc2)c1", "INHIBITION": -9.8}
{"smiles": "CC(C)N1CCCn2nc(C(=O)NCc3ccccc3F)cc2C1", "INHIBITION": 62.6}
{"smiles": "COC(=O)COc1nc(C(C)C)no1", "INHIBITION": 7.25}
{"smiles": "O=C(c1cccc(Cn2ccnc2)c1)N1CCCC(n2cccn2)C1", "note": "(stereo not given)", "INHIBITION": 56.55}
{"smiles": "CN(C)Cc1nn(C)c2c1CN(C(=O)Nc1cccc(F)c1)C2", "INHIBITION": -36.2}
{"smiles": "CC(C)OCCSCCn1nc2ccccn2c1=O", "INHIBITION": 1.41}
{"smiles": "COc1cccc(Nc2nc(C3CCCNC3)c3ccccn23)c1", "note": "(stereo not given)", "INHIBITION": -23.425}
{"smiles": "Cc1cnn(CCNCC(O)COc2c(Cl)cccc2Cl)c1", "note": "(stereo not given)", "INHIBITION": -32}
{"smiles": "CC(C)c1ccc(C(CN)N2CCc3sccc3C2)cc1", "note": "(stereo not given)", "INHIBITION": 82.2}
{"smiles": "CC(NCc1ccncc1)c1ccc(N2CCN(C)CC2)c(F)c1", "note": "(stereo not given)", "INHIBITION": 15.8}
{"smiles": "CCc1nnc2n1CCN(C(=O)c1cc3cc(C)ccc3[nH]1)C2", "INHIBITION": 10}
{"smiles": "CC(=O)N1CCCC1c1csc(Nc2cnccn2)n1", "note": "(stereo not given)", "INHIBITION": 13.5}
{"smiles": "CC1(C)CN(CCC(=O)NCc2cccc(Cl)c2)CC[C@]1(C)O", "INHIBITION": 24.2}
{"smiles": "CCCOC1CCCN(C(=O)c2cc(CN(CC)CC)c(CC)o2)C1", "note": "(stereo not given)", "INHIBITION": 18.5}
{"smiles": "CC(c1ccccn1)N(C)Cc1cccc(C(=O)Nc2nccn2C)c1", "note": "(stereo not given)", "INHIBITION": 9.57}
{"smiles": "CC(CC(=O)NCCS(N)(=O)=O)C1CCCCC1", "note": "(stereo not given)", "INHIBITION": 16}
{"smiles": "CCC(C(=O)NC1CCCCC1)n1ccc2ncccc2c1=O", "note": "(stereo not given)", "INHIBITION": -4.12}
{"smiles": "CCOc1ncccc1C(=O)N1CCCC1c1c(C)nn(C)c1OC", "note": "(stereo not given)", "INHIBITION": 32.4}
{"smiles": "CCn1nc(C)c2nc(C)nc(NCCCn3cccn3)c21", "INHIBITION": 39.1}
{"smiles": "CCOCc1nc2c(c(NC(CC)c3ccncc3)n1)CCNCC2", "note": "(stereo not given)", "INHIBITION": 37.7}
{"smiles": "CCCn1nnnc1COc1cc(OC)ccc1C(N)=O", "INHIBITION": -15}
{"smiles": "CCOC(=O)CC(C)Nc1nc(C2CCCC2)nc2c1cnn2C", "note": "(stereo not given)", "INHIBITION": 61}
{"smiles": "O=C(CCc1ccsc1)NCC1CCN(Cc2cccs2)CC1", "INHIBITION": 14.6}
{"smiles": "O=C(NCCC1COc2ccccc2O1)c1ccc(N2CC(O)C2)nc1", "note": "(stereo not given)", "INHIBITION": 59.5}
{"smiles": "Cc1c(C(=O)N2CCCC(n3cncn3)C2)cnn1C", "note": "(stereo not given)", "INHIBITION": 1.75}
{"smiles": "CCN(C)S(=O)(=O)N[C@H]1CN(c2ccc(F)cn2)C[C@@H]1C(C)C", "INHIBITION": 64.5}
{"smiles": "O=C(NCCO)c1cc(-c2ccc3c(c2)CCO3)n[nH]1", "INHIBITION": 5.85}
{"smiles": "CC(C)c1nc(C2CCCN(C(=O)c3cccc4c3OCO4)C2)no1", "note": "(stereo not given)", "INHIBITION": 42}
{"smiles": "O=C(O)[C@]12CCCN(Cc3ccccc3)C[C@H]1CN(c1ncccn1)C2", "INHIBITION": 2.01}
{"smiles": "Cc1cc(CN2CCN(C(=O)NCc3c(C)noc3C)CC2)on1", "INHIBITION": 44.3}
{"smiles": "N[C@H]1CN(C(=O)CCc2ccccn2)C[C@@H]1c1ccccc1", "INHIBITION": 37.6}
{"smiles": "Cc1cc2n(n1)CC(CNC1CCN(Cc3ccncc3)CC1)CN2", "note": "(stereo not given)", "INHIBITION": 16.1}
{"smiles": "Cc1ccccc1OC1CCN(CC(=O)Nc2cn(C)nc2C)CC1", "INHIBITION": 17.3}
{"smiles": "CCn1c(Cn2cncn2)nnc1C1CCN(C2CCNCC2)CC1", "INHIBITION": -3.51}
{"smiles": "O=C(Nc1ccccc1Cl)N1CCN(CC2CC2)[C@@H]2CS(=O)(=O)C[C@@H]21", "INHIBITION": 52.2}
{"smiles": "C1CCC(c2nnc3sc(C4CCCO4)nn23)C1", "note": "(stereo not given)", "INHIBITION": 49.4}
{"smiles": "Cc1cnc(CN(C)C2CCN(CCCc3cnn(C)c3)C2)o1", "note": "(stereo not given)", "INHIBITION": 48.2}
{"smiles": "c1cncc(-c2nnc([C@H]3CCN(CC4CC4)C3)o2)c1", "INHIBITION": 67.8}
{"smiles": "O=C(C1CCCC1)N1CC2(CCN(C3COC3)C2)OCc2ccccc21", "note": "(stereo not given)", "INHIBITION": 53.2}
{"smiles": "Fc1ccc(CN2C[C@@H]3OCCN(CCN4CCCC4)[C@@H]3C2)cc1", "INHIBITION": 11.3}
{"smiles": "CCOCC(=O)Nc1cccc(Oc2ccccn2)c1", "INHIBITION": -13.4}
{"smiles": "CC(C)NC(=O)CN1CCC(c2cccc(F)c2)C1", "note": "(stereo not given)", "INHIBITION": 45.65}
{"smiles": "CCCC(=O)N1CCCC(C(=O)c2cnn(-c3ccc(F)cc3)c2N)C1", "note": "(stereo not given)", "INHIBITION": 17.35}
{"smiles": "c1ccc2c(c1)CCN(c1nc(-c3ccncc3)nc3c1CCNC3)C2", "INHIBITION": 58}
{"smiles": "CN(C)S(=O)(=O)Nc1ccc(Oc2ccc3c(c2)OCO3)cc1", "INHIBITION": 41.2}
{"smiles": "CC(C)Cc1cc(C(=O)N2CCC(Oc3cccnc3)CC2)n(C)n1", "INHIBITION": 5.11}
{"smiles": "COc1ccc(CN2CCc3sccc3C2C)cc1CN1CCOCC1", "note": "(stereo not given)", "INHIBITION": 52.7}
{"smiles": "Cc1cccnc1CN1CCCCC1c1ccn2ccnc2n1", "note": "(stereo not given)", "INHIBITION": 45.6}
